Measured values published in PubChem BioAssay (Tox21).
Inconclusive results are not listed. Activity calls are given as the source filed them. Unless noted, calls come from the whole dose curve.

Assay: qHTS assay to identify small molecule agonists of the endoplasmic reticulum stress response signaling pathway (AID 1159516; active = well fitted activation curve with a large enough effect in the signal ratio in the repeat runs, not every such curve was filed as active; the % refers to the signal ratio)
Conditions: ESRE-bla HeLa, ER stress beta-lactamase reporter, 5 h; series mostly up to 61 µM; activation: at the top concentration
Method in brief: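 CellSensor ESRE-bla HeLa cells, 1,500 per well, plated overnight, then exposed to compounds for 5 hr at 37 C. Beta-lactamase reporter read with LiveBLAzer B/G FRET substrate after 2 hr at room temperature, 405 nm excitation, 460 and 530 nm emission.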
% is set by controls: 0 for no effect and ±100 for the full control effect.

Which “activation” value does the source give for CCCCCCCCOCCC#N here?
Its value is -0.143% (inactive).

Which “activation” value does the source give for CCCOc1ccc(C(=O)OCCN(CC)CC)cc1N here?
Its value is -0.0263% (inactive).

For NC(=O)CC[C@@H](N)C(=O)O, which “activation” value is on record?
The value was -0.0527% (inactive).

For CO/N=C(\C(=O)O)c1csc(NC(=O)CCl)n1, which “activation” value is on record?
Its value is 3.26% (inactive).

For C=CCOC(=O)CCCCCCCC, which “activation” value is on record?
Its value is -1.61% [at 78.8 µM] (inactive).

Which “activation” value does the source give for O=C1CC2(CCCC2)CC(=O)N1CCNCC1COc2ccccc2O1 (stereo not drawn) here?
Its value is 4.68% (inactive).

With O=S(=O)(O)c1cc(I)c(O)c2ncccc12 as the molecule, how does the “activation” value read?
Its value is -0.355% (inactive).

With CCCCN1C(=O)c2ccccc2C1=O as the molecule, how does the “activation” value read?
The value was -6.66% [at 78.8 µM] (inactive).

For CC(C)OC(=O)C(C(=O)OC(C)C)=C1SC=CS1, which “activation” value is on record?
Its value is -1.03% (inactive).

With COC(=O)c1ccc(C(=O)O)cc1 as the molecule, how does the “activation” value read?
Its value is -1.39% (inactive).

With C=CCN(CC=C)CC=C as the molecule, how does the “activation” value read?
Its value is 2.21% (inactive).

With BrCCOc1ccccc1 as the molecule, how does the “activation” value read?
The value was -3.93% [at 78.8 µM] (inactive).

Which “activation” value does the source give for CC(=O)c1ccc(O)c(C(N)=O)c1 here?
Its value is 0.683% (inactive).

Assay: qHTS assay to identify small molecule agonists of the endoplasmic reticulum stress response signaling pathway - cell viability counter screen (AID 1159517);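 note: HeLa cells carrying an ER stress response element beta-lactamase reporter; nearly all actives have a fitted effect of over 50% in size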
Conditions: ESRE-bla HeLa viability, CellTiter-Glo luminescence, 5 h; series mostly up to 61 µM; activity change, negative = cytotoxicity: at the top concentration
Method in brief: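 Luminescence readout: CellTiter-Glo, 30 min RT, same wells as the ESRE-bla reporter read. HeLa ESRE-bla, 1,500 cells/well, o/n 37 C; cpd 5 hr 37 C/5% CO2.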

Which “activity change, negative = cytotoxicity” value does the source give for COc1ccccc1N1CCN(CC(O)COc2cc(OC)c(OC)c(OC)c2)CC1 (stereo not drawn) here?
The value was -1.53% (inactive).

For C/C=C(\C)C=O, which “activity change, negative = cytotoxicity” value is on record?
The value was 2.35% [at 78.8 µM] (inactive).

With CCCCCCCCCCCCCCBr as the molecule, how does the “activity change, negative = cytotoxicity” value read?
Its value is 0.57% [at 78.8 µM] (inactive).

For NNC(=O)CCCCC(=O)NN, which “activity change, negative = cytotoxicity” value is on record?
Its value is 14.8% (inactive).

With Nc1nc(Cl)cc(Cl)n1 as the molecule, how does the “activity change, negative = cytotoxicity” value read?
Its value is 0.319% (inactive).

With C=CCON/C(CCC)=C1\C(=O)CC(C)(C)C(C(=O)OC)=C1O as the molecule, how does the “activity change, negative = cytotoxicity” value read?
Its value is -3.04% (inactive).

With CCCCOCCCC as the molecule, how does the “activity change, negative = cytotoxicity” value read?
Its value is -5.09% (inactive).

For Cc1cc(C)c(N)c(Cl)c1, which “activity change, negative = cytotoxicity” value is on record?
Its value is -6.55% (inactive).

With C=CC(=O)OCC[N+](C)(C)C as the molecule, how does the “activity change, negative = cytotoxicity” value read?
Its value is 6.4% [at 78.8 µM] (inactive).

With CC/C=C\CCOC(=O)c1ccccc1 as the molecule, how does the “activity change, negative = cytotoxicity” value read?
The value was -3.39% (inactive).

With O=P(O)(O)C(O)(Cc1cccnc1)P(=O)(O)O as the molecule, how does the “activity change, negative = cytotoxicity” value read?
The value was 0.682% (inactive).

For CCN1CCN(C(=O)N[C@@H](C(=O)N[C@@H]2C(=O)N3[C@@H]2SC(C)(C)[C@H]3C(=O)O)c2ccccc2)C(=O)C1=O, which “activity change, negative = cytotoxicity” value is on record?
The value was -7.18% (inactive).

With COC(=O)N/N=C/c1c[n+]([O-])c2ccccc2[n+]1[O-] as the molecule, how does the “activity change, negative = cytotoxicity” value read?
The value was -14.2% (inactive).

For CCCCCCCCCCCCCCCC(=O)OC, which “activity change, negative = cytotoxicity” value is on record?
The value was -8.82% [at 28.5 µM] (inactive).

With Cc1ccccc1C#N as the molecule, how does the “activity change, negative = cytotoxicity” value read?
Its value is 0.594% (inactive).

With CC(C)=CCC/C(C)=C\C#N as the molecule, how does the “activity change, negative = cytotoxicity” value read?
The value was 1.08% (inactive).

With NCC1CCC(C(=O)Oc2ccc(CCC(=O)O)cc2)CC1 (stereo not drawn) as the molecule, how does the “activity change, negative = cytotoxicity” value read?
The value was 1.3% (inactive).

Which “activity change, negative = cytotoxicity” value does the source give for O=S(=O)(O)CC(O)CCl (stereo not drawn) here?
Its value is 1.97% (inactive).

With CCCCCCCCCCCCCCCC/C=C/C1CC(=O)OC1=O (stereo not drawn) as the molecule, how does the “activity change, negative = cytotoxicity” value read?
Its value is -13.9% (inactive).

For Cc1ccc(Br)cc1, which “activity change, negative = cytotoxicity” value is on record?
The value was 1.78% (inactive).

With CCCCCCCCOCCC#N as the molecule, how does the “activity change, negative = cytotoxicity” value read?
Its value is 21.7% (inactive).

For CCCOc1ccc(C(=O)OCCN(CC)CC)cc1N, which “activity change, negative = cytotoxicity” value is on record?
Its value is 1.32% (inactive).

Which “activity change, negative = cytotoxicity” value does the source give for NC(=O)CC[C@@H](N)C(=O)O here?
The value was 11.3% (inactive).

Which “activity change, negative = cytotoxicity” value does the source give for O=C1CC2(CCCC2)CC(=O)N1CCNCC1COc2ccccc2O1 (stereo not drawn) here?
The value was 2.93% (inactive).

For O=S(=O)(O)c1cc(I)c(O)c2ncccc12, which “activity change, negative = cytotoxicity” value is on record?
The value was 4.1% (inactive).

Which “activity change, negative = cytotoxicity” value does the source give for CCCCN1C(=O)c2ccccc2C1=O here?
The value was -25.5% [at 78.8 µM] (inactive).

Which “activity change, negative = cytotoxicity” value does the source give for CC(C)OC(=O)C(C(=O)OC(C)C)=C1SC=CS1 here?
The value was -13% (inactive).

Which “activity change, negative = cytotoxicity” value does the source give for COC(=O)c1ccc(C(=O)O)cc1 here?
The value was -21.6% (inactive).

For BrCCOc1ccccc1, which “activity change, negative = cytotoxicity” value is on record?
Its value is 7.05% [at 78.8 µM] (inactive).

For CC(=O)c1ccc(O)c(C(N)=O)c1, which “activity change, negative = cytotoxicity” value is on record?
The value was 3.62% (inactive).
